From PubChem BioAssay
ALOX12 inh: blocks human arachidonate 12S-lipoxygenase; P18054; purified 12hLO, xylenol orange hydroperoxide absorbance; Potency, µM (titrated, usually from 108 µM), for inactives: top-dose activity change, negative = inhibition, usual class: inhibitors; 1.1% of 580,000 active; AID 1671190; note: potency is the fitted concentration of half-maximal effect
Target sequence (P18054 whole entry, looked up): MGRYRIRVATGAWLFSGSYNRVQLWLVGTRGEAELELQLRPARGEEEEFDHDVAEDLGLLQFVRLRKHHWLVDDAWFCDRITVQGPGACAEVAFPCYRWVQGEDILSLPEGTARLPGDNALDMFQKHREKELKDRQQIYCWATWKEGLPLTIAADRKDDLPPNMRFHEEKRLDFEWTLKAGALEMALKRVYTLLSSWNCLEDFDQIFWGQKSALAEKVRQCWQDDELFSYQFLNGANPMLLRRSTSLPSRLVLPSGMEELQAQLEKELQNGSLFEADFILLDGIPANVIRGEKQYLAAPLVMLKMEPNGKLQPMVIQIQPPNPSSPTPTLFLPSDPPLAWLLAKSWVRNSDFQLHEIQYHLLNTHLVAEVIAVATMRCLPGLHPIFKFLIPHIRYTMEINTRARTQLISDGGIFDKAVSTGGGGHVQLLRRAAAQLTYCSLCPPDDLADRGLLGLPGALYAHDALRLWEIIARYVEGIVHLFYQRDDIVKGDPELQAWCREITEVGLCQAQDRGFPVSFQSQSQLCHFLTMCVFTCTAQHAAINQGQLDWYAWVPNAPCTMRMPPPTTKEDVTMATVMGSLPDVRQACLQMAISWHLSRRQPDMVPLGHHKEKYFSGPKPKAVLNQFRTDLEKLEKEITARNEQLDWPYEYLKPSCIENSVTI
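Hydroperoxide product was detected by ferrous iron/xylenol orange as the 573 to 405 nm absorbance ratio. Arachidonic acid at 40 uM (final) was turned over for 30 min at room temperature by 150 nM human 12hLO, pH 7.0 Hepes buffer, after 15 min compound preincubation.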
DT40 TDP1 CPT: DT40-hTDP1 cell growth loss with CPT | chicken DT40 Tdp1-/-;hTDP1 cells + 20 nM CPT, ATP luminescence, 48 h | Potency, µM (top dose mostly 46.2 µM), for the others: at the top dose activity change, negative = growth inhibition, hits mostly inhibitors | 12% of 420,000 active; note: potency is the fitted concentration of half-maximal effect; nearly all actives have a fitted effect of over 55% in size
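Cell growth measured by CellTiter-Glo luminescence after a minimum 48 h, 37 C compound exposure with 20 nM CPT in Tdp1-knockout DT40 cells stably expressing hTDP1, seeded 400/well; qHTS titration format.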
HT1080NT lethal: kills 2HG-producing HT-1080-NT fibrosarcoma cells; Potency, µM (titrated, usually from 46.1 µM), for inactives: top-dose activity, negative = less viability, hits mostly cytotoxic; 1.6% of 360,000 active; HT-1080-NT fibrosarcoma viability, CellTiter-Glo ATP luminescence, 48 h;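 note: NT is the 2HG producing partner of a matched IDH1 knockdown line; potency is the fitted concentration of half-maximal effect; 0% = DMSO-treated cells and -100% = media-only wells without cells; nearly all actives have a fitted effect of over 55% in size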
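Compounds were tested in concentration-response format on HT-1080-NT cells for 48 hours at 37 degrees C. Cell viability came from CellTiter-Glo luminescence; curves were classified by r2, response magnitude and activity.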
IL1B secr inh: inhibitors of inflammasome signaling (IL-1 beta secretion); activity change, % at 57.5 µM; THP-1 LPS/ATP IL-1B secretion, AlphaLISA, 16 h; active compounds read low; AID 743279; 4.7% of 360,000 active; in the data active = activity change below about -50%; inconclusive = mostly about -30% to -49%
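Secreted IL-1B measured by AlphaLISA bead assay after 16 h compound exposure of THP-1 cells; compounds (final up to 57.5 uM) added 1 h before LPS (250 ng/mL) and ATP (1.25 mM) stimulation; lower signal means less secretion.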
DT40 TDP1 no CPT: qHTS for Inhibitors of human tyrosyl-DNA phosphodiesterase 1 (TDP1): qHTS in cells in absence of CPT; DT40 Tdp1-/- hTDP1 cells, no CPT, ATP luminescence, 48 h; Potency, µM (series often up to 46.2 µM), for inactives: at the top dose activity change, negative = growth inhibition, usual class: inhibitors; 15% of 420,000 active; AID 686978, 2013; note: potency is the fitted concentration of half-maximal effect; nearly all actives have a fitted effect of over 55% in size
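A cellular qHTS used chicken DT40 cells lacking endogenous Tdp1 but carrying stably transfected human TDP1. Compounds were applied without camptothecin, and cell growth kinetics were judged by ATP-dependent luminescence after ≥48 hr.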
HT1080 IDH1KD tx: toxicity to HT-1080 IDH1 knockdown cells (counter line); Potency, µM (doses to about 46.1 µM), for inactives: top-dose activity, negative = toxicity, usual class: cytotoxic; AID 686971; HT-1080 IDH1 knockdown viability, ATP luminescence, 48 h; 2% of 360,000 active;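 note: potency is the fitted concentration of half-maximal effect; 0% = DMSO wells and -100% = cell-free medium wells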
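In this qHTS, HT-1080 cells depleted of IDH1 are exposed for 48 h at 37 °C to compound titrations. Toxicity is scored from CellTiter-Glo luminescence, with DMSO as full viability and medium alone as none.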
* = called active by the depositor; i = inactive; ? = inconclusive; · = not tested or not shown; [ ] = dose if it differs, or a comment. The full list was thinned out, with hits kept by preference. Unless noted, calls come from the whole dose curve; as a rule, active = well fitted curve in the direction sought with a large enough effect; inconclusive = small, poorly fitted or top-dose-only effect, or another doubt; inactive = no such curve, though single readings can be large; an effect the other way counts as inactive or inconclusive. Unless noted, % is set by controls: 0 for no effect and ±100 for the full control effect.

SMILES	ALOX12 inh	DT40 TDP1 CPT	HT1080NT lethal	IL1B secr inh	DT40 TDP1 no CPT	HT1080 IDH1KD tx
O=CNc1cc(-c2ccc(C(=O)NC3CC3)cc2)cn2c(-c3ccc(F)cc3)cnc12	2.4%	23.1µM*	?	-77.9*	23.1µM*	8.2µM*
Cc1ccc2c(c1)c1c(n2CC(O)CN2CCCCCC2)CCCC1 (stereo not drawn)	-4.3%	?	?	-74.0*	14.6µM*	?
CCCCOC(=O)n1c(SCC(=O)N(CC)CC)nc2ccccc21	-16.8%	20.6µM*	-4.1%	-19.9	?	4.0%
N#Cc1ccc(/C=N/Nc2ccc(S(N)(=O)=O)cc2[N+](=O)[O-])cc1	-6.5%	·	·	·	·	·
Cc1ccc(C(=O)Nc2ccc(C(=O)O)cc2)cc1C	-23.1%	·	·	·	·	·
COc1cc([C@H]2c3[nH]c4ccccc4c3C[C@H]3C(=O)N4[C@@H](c5cc(OC)c(OC)c(OC)c5)c5[nH]c6ccccc6c5C[C@H]4C(=O)N23)cc(OC)c1OC	·	4.61µM*	11.6µM*	4.6	2.91µM*	14.6µM*
Cc1cccc(NC(=S)NCCSc2ccc(Cl)cc2)c1	?	-2.7%	-22.4%	-105.2*	-27.2%	?
CCC(=O)N1CCc2cc(Br)cc(S(=O)(=O)NCCc3cccc(C)c3)c21	-16.8%	16.4µM*	·	·	23.1µM*	·
CCN1C(=O)/C(=C2/C=Cc3cc(C)ccc3N2CC)N(C)C1=S	-12.4%	23.1µM*	-23.9%	?	20.6µM*	-20.5%
COc1ccc(/C=C/c2ccnc3ccccc23)cc1	·	11.2µM*	·	·	31.6µM*	·
CC(C)CCNC(=O)C(c1ccc(O)cc1)N(Cc1cccs1)C(=O)C1COc2ccccc2O1 (stereo not drawn)	-35.0%	23.1µM*	?	-73.2*	16.4µM*	?
CC1Cc2ccccc2N1C(=O)CSc1nnc(-c2ccc(S(=O)(=O)N3CCCC3)cc2)o1 (stereo not drawn)	0.0%	?	2.5%	19.3	16.4µM*	1.2%
O=C(CSc1ncc(-c2ccccc2)n1-c1ccccc1)NCc1ccco1	15.7%	?	6.9%	-1.6	16.4µM*	-23.5%
Cc1cccc(-n2nnnc2C2(NCc3ccccc3)CCCC2)c1	8.3%	·	·	·	·	·
CC(C)CNC(=O)C1COC2(CCN(C(=O)c3ccccc3Cl)CC2)N1C(=O)c1ccccc1 (stereo not drawn)	46.5%	·	·	·	·	·
Cc1cc(NC(=O)COc2cccc(Cl)c2)n(C)n1	33.1%	·	·	·	·	·
COc1ccc(-c2cn3c(n2)sc2cc(C(=O)Nc4ccc(C)cc4C)ccc23)cc1	?	-29.6%	·	·	?	·
CCOC(=O)C(C)NC(=O)c1ccccc1 (stereo not drawn)	-23.1%	·	·	·	·	·
N#Cc1c(NCc2ccccc2)ccnc1Cl	383.3%	?	-21.0%	5.8	20.6µM*	-3.9%
CN1CCC(C(=O)N2Cc3ccccc3CC3(CCCCN3CC3CCNC3)C2)CC1 (stereo not drawn)	-4.8%[6.33 µM]	·	·	·	·	·
C=CCSc1nc2sc3c(c2c(=O)n1CC)CCc1ccccc1-3	7.08µM*	10µM*	15.5%	-16.7	?	13.5%
NNC(=O)c1cccc(COc2ccc(Br)cc2)c1	11.4%	20.6µM*	2.9%	i	?	2.1%
C=C(C)CN(CC)C(=O)/C=C/c1csc(C)n1	7.1%	·	·	·	·	·
CN(C)Cc1ccccc1-c1ccc2ncnc(N3CCOCC3)c2c1	?	?	·	·	20.6µM*	·
CCN(CC)C(=O)Oc1c(Cl)cc(Cl)c2cccnc12	0.9%	18.1%	-6.2%	-0.6	?	-14.0%
SMILES	ALOX12 inh	DT40 TDP1 CPT	HT1080NT lethal	IL1B secr inh	DT40 TDP1 no CPT	HT1080 IDH1KD tx
CCOc1ccc(/C=C2\CCC(C3CCCC3)C2=O)cc1OC (stereo not drawn)	-19.6%	?	14.8%	-15.7	?	0.0%
CCN(CC)S(=O)(=O)c1ccc(NC(=S)NC(=O)C2CCC2)cc1	141.2%	18.4µM*	-12.2%	-16.8	?	-10.1%
ON=C1C2CC=C(c3ccccc3)C1CCC2 (stereo not drawn)	?	?	-1.1%	-58.4*	-25.7%	2.8%
COc1ccccc1NC(=S)N(CCN1CCCCCC1)Cc1cccs1	i	?	-10.5%	-13.0	9.2µM*	-7.0%
CC(=O)Nc1cccc(Oc2nc(NC(C)C)nc3cc(-c4ccccc4)sc23)c1	-17.6%	?	?	-62.9*	?	?
COc1cc(C(=O)Nc2ccc(Cl)cc2)nc2ccc(Cl)cc12	-0.7%	·	·	·	·	·
OCCN1CCN(c2nc(-c3ccccc3)c3cc(Br)ccc3n2)CC1	-23.3%	?	?	-78.8*	9.2µM*	23.1µM*
CC(C)(C#N)C(=O)NCc1ccc(OCC(F)(F)F)cc1	24.7%	·	·	·	·	·
O=C(CSc1nc2ccccc2o1)c1cccc(C(F)(F)F)c1	-1.7%	·	·	·	·	·
CCCn1c(=N)n(CC(=O)c2ccc(OCC(=O)OC)cc2)c2ccccc21	85.1%	?	0.7%	-4.1	?	-3.1%
COc1cc(OC)c(NC(=O)c2cnn(-c3ccccc3)c2-n2cccc2)cc1Cl	-23.9%	-2.7%	·	·	-22.2%	·
Cc1csc(NC(=O)CCc2ncc(-c3ccccc3Cl)o2)n1	1.0%	·	·	·	·	·
